# Rce1 inhib – inhibitors of yeast Ras-converting enzyme. Q03530. yeast membranes, quenched prenylated peptide cleavage fluorescence. calls only. 290,000 compounds, 0.27% hits. AID 2563;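 active means fall in fluorescence gain of 50% or more versus controls, with final raw signal at or below 3038400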;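 further: plate controls were neutral control wells for no effect and wells lacking membranes for full effect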
# UBC13 polyUb – blocks human UBC13 polyubiquitin chain formation; TR-FRET; 330,000 compounds, 0.47% hits; AID 485273; inhibition, % at 20 µM; in the data active means inhibition above about 45%, passing the limit was not always enough
# MEKK2wt PB1 HTS – raises or lowers MEK5 binding to wildtype human MEKK2 PB1 domain; Q9Y2U5; bead flow cytometry, Alexa488-MEK5 binding to MEKK2 WT; actives lie on both sides; binding response (% of control), % at 10 µM; 290,000 compounds, 1.1% hits; AID 1531; in the data active means binding response below about 67% or above about 130%
# MEKK3 PB1 HTS – MEKK3-MEK5 PB1 interaction, increase or decrease; binding response (% of control), % at 10 µM; 290,000 compounds, 1.4% hits; AID 1529; bead-based flow cytometry, Alexa488-MEK5 binding to MEKK3; actives lie on both sides; 0 = blocked by unlabeled MEK5, 100 = vehicle; Q99759;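 active means binding response more than 3 SD above or below the average of its plate-row segment, actives on both sides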;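 further: Alexa488 bead fluorescence after subtracting the streptavidin-only scavenger bead signal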
# Target sequence (Q99759 whole entry, looked up): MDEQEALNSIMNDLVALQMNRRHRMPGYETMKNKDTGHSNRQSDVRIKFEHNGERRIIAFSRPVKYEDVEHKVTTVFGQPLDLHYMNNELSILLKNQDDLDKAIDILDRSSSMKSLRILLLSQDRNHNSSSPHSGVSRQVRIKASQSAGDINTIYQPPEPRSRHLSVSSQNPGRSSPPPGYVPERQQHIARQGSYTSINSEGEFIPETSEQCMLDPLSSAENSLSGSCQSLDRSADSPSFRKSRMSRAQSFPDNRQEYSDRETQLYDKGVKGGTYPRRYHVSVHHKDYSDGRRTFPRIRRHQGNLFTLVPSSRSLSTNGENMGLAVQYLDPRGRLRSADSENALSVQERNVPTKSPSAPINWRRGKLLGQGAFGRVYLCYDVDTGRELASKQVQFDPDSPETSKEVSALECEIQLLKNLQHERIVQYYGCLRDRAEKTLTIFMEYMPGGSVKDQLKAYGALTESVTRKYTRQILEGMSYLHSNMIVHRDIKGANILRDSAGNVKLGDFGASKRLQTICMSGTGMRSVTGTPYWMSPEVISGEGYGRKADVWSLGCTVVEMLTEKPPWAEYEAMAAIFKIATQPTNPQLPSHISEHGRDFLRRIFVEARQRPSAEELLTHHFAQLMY
# MEKK2mut PB1 HTS – signal of MEK5 binding to mutant human MEKK2 PB1 domain | bead flow cytometry, Alexa488-MEK5 binding to MEKK2 mutant | percent response, % at 10 µM | 290,000 compounds, 0.35% hits | AID 1530; in the data active means percent response above about 24%, passing the limit was not always enough
# MEKK2wt confirm – raises or lowers MEK5 binding to wildtype human MEKK2, retest; shares compounds with MEKK3 PB1 HTS; bead flow cytometry, Alexa488-MEK5 binding to MEKK2 WT; actives lie on both sides; binding response (% of control), % at 10 µM; 5,900 compounds, 2.4% hits; AID 1892; in the data active means binding response below about 16% or above about 210%; inactive means in between
# MEKK2mut confirm – signal of MEK5 binding to mutant human MEKK2, retest; 5,900 compounds, 2% hits; shares compounds with MEKK3 PB1 HTS; percent response, % at 10 µM; bead flow cytometry, Alexa488-MEK5 binding to MEKK2 mutant; AID 1893; in the data active means percent response mostly above about 71%, no sharp cut-off; inactive means mostly below about 38%;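 further: higher means compound restores mutant binding toward wildtype level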
# MEKK3-MEK5 inh – confirmation of inhibitors of MEK5 binding to human MEKK3. 5,900 compounds, 1.8% hits. binding response (% of control), % at 10 µM. shares compounds with MEKK3 PB1 HTS. bead flow cytometry, Alexa488-MEK5 binding to MEKK3; hits give low values. AID 1894;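 active means binding response below 72% of control, or above a set upper limit, though filed actives all read lower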;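 further: 100% = DMSO only wells and 0% = binding blocked by excess unlabeled MEK5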
# Casp3 counter – caspase-3 inhibition (UBC13 counter-screen). shares compounds with UBC13 polyUb. Recombinant caspase-3, Caspase-Glo 3/7 luminescence, 60 min. inhibition, % at 20 µM. 1,400 compounds, 4% hits;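 active means mean inhibition across replicates above about 26%, limit read from the data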;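 further: plate controls were DMSO with caspase-3 for no effect and DMSO wells lacking enzyme for full effect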
# UBC13 conf – confirmation of human UBC13 polyubiquitin inhibitors | shares compounds with UBC13 polyUb | UBC13 polyubiquitination, TR-FRET, biochemical | inhibition, % at 10 µM | 1,400 compounds, 68% hits; in the data active means inhibition above about 45%
# Numbers without * were called inactive; i = inactive; / = not tested or not shown; ! = not active in a repeat; [ ] = dose if it differs, or a comment. The list is not random: actives were taken first. Their share in the collection is about 2.5%.
SMILES,Rce1 inhib,UBC13 polyUb,MEKK2wt PB1 HTS,MEKK3 PB1 HTS,MEKK2mut PB1 HTS,MEKK2wt confirm,MEKK2mut confirm,MEKK3-MEK5 inh,Casp3 counter,UBC13 conf
NC1=NC[C@H](Cc2ccc(O)cc2)N1CCC12CC3CC(CC(C3)C1)C2,i,78*,138*,108,21,128,8,100,2,58*
CCOC(=O)c1c(CN2CCN(C)CC2)oc2ccc(OC)cc12,i,7,99,101,-3,/,/,/,/,/
O=C(Nc1ccc(N2CCCCC2)cc1)c1cccnc1Cl,i,-5,111,108,5,/,/,/,/,/
NC1=NC[C@H](c2ccccc2)N1CCCCC1CCCCC1,i,79*,146*,111,11,124,12,105,-3,72*
COc1cc(OC)c(OC)cc1/C=N/NC(=O)CCc1c(C)n[nH]c1C,i,7,85,87,-3,/,/,/,/,/
CCCCCc1cc(=O)oc2c(C(CCN(CC)CC)c3ccc(OC)cc3)c(OC)cc(OC)c12 (stereo unspecified),i,83*,182*,86,29*,167,34,97,-1,76*
CN(C)Cc1nc2ccccc2c(=O)n1Cc1nc(-c2cccc([N+](=O)[O-])c2)cs1,i,0,112,105,-3,/,/,/,/,/
O=c1oc2ccccc2c(Nc2cccc3cccnc23)c1[N+](=O)[O-],i,-14,89,96,-10,/,/,/,/,/
N#Cc1cccc(NC(=O)c2cncn2-c2ccccc2)c1,i,0,84,83,-16,/,/,/,/,/
Cc1cc(C)c(S(=O)(=O)N2CCCCC2CCNC(=O)C(=O)NCCN2CCOCC2)c(C)c1 (stereo unspecified),i,-1,/,/,/,/,/,/,/,/
CCCCCc1cc(=O)oc2c(C(CCN3CCCC(C)C3)c3ccc(OC)cc3)c(OC)cc(OC)c12 (stereo unspecified),i,65*,153*,110,58*,206,107*,105,2,53*
COc1cc(C(CCN2CCCC(C)C2)c2c(OC)cc(OC)c3c(-c4ccccc4)cc(=O)oc23)cc(OC)c1OC (stereo unspecified),i,65*,138*,108,20,121,10,105,-3,30
Cc1cc2oc3cc(NCCC4CCCN4C)ccc3c(=O)c2cc1C (stereo unspecified),i,61*,178*,109,22,142,21,103,21,47*
CC(C)c1ccc(NC(=O)C(c2ccc3c(c2)OCO3)N2CCN(C(=O)c3ccco3)CC2)cc1 (stereo unspecified),i,-11,99,99,0,/,/,/,/,/
O=C(Nc1ccccc1C(=O)NC1CC1)c1ccccc1F,/,10,/,/,/,/,/,/,/,/
O=C(N/N=C/c1ccc(OC(=O)c2ccco2)cc1)c1ccncc1,i,0,98,104,5,/,/,/,/,/
COc1cc(C(=O)NCCC(c2ccccc2)c2ccccc2)cc(OC)c1OC,i,5,109,107,7,/,/,/,/,/
Cn1cnc2cc(NC(=O)COc3ccccc3)ccc21,i,4,96,99,-5,/,/,/,/,/
O=C(Nc1ccc(C2=NCCN2)cc1)c1ccc(C(=O)Nc2ccc(C3=NCCN3)cc2)c([N+](=O)[O-])c1,i,107*,151*,63*[inhibitor],32,104,6,46*,2,123*
CSCC(CO)NS(=O)(=O)c1ccc(C)cc1 (stereo unspecified),i,-12,84,89,-19,/,/,/,/,/
CCCCCc1cc(=O)oc2c(C(CCN3CCCC3)c3ccc(N(C)C)cc3)c(OC)cc(OC)c12 (stereo unspecified),i,82*,151*,118,42*,184,83*,108,-2,43
Cc1sc2ncnc(N3CCN(Cc4ccccc4)CC3)c2c1-c1ccc(F)cc1,i,4,105,104,1,/,/,/,/,/
CCc1ccc2nc(N(CCCN(C)C)C(=O)c3ccc(C(=O)c4ccccc4)cc3)sc2c1,i,74*,186*,104,32*,205,64,109,-4,108*
CN(N)C(=S)Nc1ccc(Cl)cc1,i,-2,95,93,-2,/,/,/,/,/
CC(C)(C)c1ccc(C(=O)NCCN2CCOCC2)cc1,i,-1,/,/,/,/,/,/,/,/
SMILES,Rce1 inhib,UBC13 polyUb,MEKK2wt PB1 HTS,MEKK3 PB1 HTS,MEKK2mut PB1 HTS,MEKK2wt confirm,MEKK2mut confirm,MEKK3-MEK5 inh,Casp3 counter,UBC13 conf
CCCCCCCCCCCCCCCC[n+]1ccc(C(N)=O)cc1,/,89*,139*,106,1,157,31,104,-3,99*
O=C(CCCCn1c(=O)c2ccccc2n(Cc2ccccc2)c1=O)NC1CCN(Cc2ccccc2)CC1,i,94*,32*[inhibitor],22*[inhibitor],-20,105,2,101,1,108*
COc1cccc(N2CC(O)=C(c3nc4ccccc4c(=O)[nH]3)C2=N)c1,i,3,104,108,8,/,/,/,/,/
CCOc1ccc(C(C(=O)NCC2CCCO2)N(C(=O)c2snc(C(N)=O)c2N)c2ccc(F)cc2)cc1 (stereo unspecified),i,17,94,100,-5,/,/,/,/,/
CCCCCc1cc(=O)oc2c(C(CCN3CCCCC3)c3ccc(OC)cc3)c(OC)cc(OC)c12 (stereo unspecified),i,84*,164*,120,67*,208*,47,107,-1,63*
C1CCC(C(CC2CCCCN2)C2CCCCC2)CC1 (stereo unspecified),i,80*,171*,86,17,140,28,102,0,66*

# Screening data (PubChem BioAssay)
